Hits are enriched below; roughly 3.8% of the tested compounds scored in any of these assays.
Cardio protect = modulators protecting cardiomyocytes from myocardial damage. H9c2 cardiomyocytes, H2O2 injury protection, ATPLite, 2 h. protection from H2O2 cell death, % at 20 µM. 360,000 compounds, 0.63% hits. AID 588492;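 active means compounds giving at least 50% protection of heart cells from peroxide-induced death in the single-dose screen, raw or plate-pattern-corrected value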;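 further: 0% = DMSO wells with peroxide and 100% = DMSO wells without peroxide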
SUMO Mot1 rescue = blocks SUMOylation pathway, rescuing yeast Mot1-301 growth; growth rescue, % at 18.8 µM; S. cerevisiae Mot1-301 growth rescue, ATP luminescence, 38.5C; percent above DMSO median, 100 means doubled; 320,000 compounds, 1% hits;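 active means every valid replicate shows activation above 250% relative to neutral control wells; inactive means the rest, any valid replicate at or below 250%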;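 further: OY570 slx delta 5 strain wells were the positive control but not used for scaling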
MPTP inh = permeability transition pore inhibition | isolated mouse mitochondria, Ca2+ swelling absorbance, 30 min | 360,000 compounds, 1.4% hits | inhibition, % at 10 µM | AID 602449;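 active means inhibition of 50% or more, scaled per plate between neutral and stimulator controls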;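 further: 0% = DMSO wells given calcium and 100% = 1 mM EGTA wells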
FAS TE block = FAS thioesterase (human) inhibition; P49327; recombinant FAS-TE, OMFH fluorogenic substrate, fluorescence endpoint; inhibition, % at 15 µM; 360,000 compounds, 0.67% hits;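 active means compounds whose normalised, plate-corrected inhibition of enzyme fluorescence in the single-dose primary screen is 50% or more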;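 further: 0% = DMSO with enzyme and 100% = substrate without enzyme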
Yeast superoxide = yeast age-related superoxide inhibition as caloric restriction mimetic. S. cerevisiae aged cells, superoxide DHE fluorescence; active compounds read low. superoxide response (% of plate mean), % at 10 µM. 330,000 compounds, 0.18% hits;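 active means superoxide response under a set limit, about three screen SD below normal, cut at about 65% in these data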;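 further: yeast aged for seven days with compound at 30 °C before DHE staining; 100% = average MFI of all compound-treated wells on the plate with controls excluded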
aDG glyco act = alpha-DG glycosylation activation | Pro5-aDG cells, alpha-DG glycosylation AlphaScreen (IIH6); 0% Pro5, 100% B10-LARGE cell signal | activation, % at 10 µM | 360,000 compounds, 0.22% hits | AID 624168;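 active means activation of at least 8% versus controls, or a plate z-score of at least 8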;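 further: Pro5 are CHO cells carrying HIG-tagged alpha-DG that lacks glycosylation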
MPTP counter = Rhodamine 123 counter-screen of mitochondrial pore hits; shares compounds with MPTP inh; isolated mitochondria, membrane potential, Rhodamine 123 fluorescence; inhibition, % at 10 µM; AID 624504; 5,000 compounds, 78% hits; in the data active means inhibition above about 22%;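 further: 0% = DMSO vehicle and 100% = positive control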
MPTP swell DR = dose response confirmation of mitochondrial permeability transition pore inhibitors | shares compounds with MPTP inh | isolated mitochondria swelling, absorbance | IC50, µM | 780 compounds, 58% hits | AID 651561; in the data active means IC50 below about 20 µM
MPTP cs DR = active in counter-screen for permeability transition pore inhibitors; shares compounds with MPTP inh; isolated mitochondria counterscreen, fluorescence read-out; IC50, µM; 780 compounds, 49% hits; in the data active means IC50 below about 80 µM
Numbers without * were called inactive; i = inactive; . = not tested or not shown.

SMILES | Cardio protect | SUMO Mot1 rescue | MPTP inh | FAS TE block | Yeast superoxide | aDG glyco act | MPTP counter | others
COc1ccc(CCN2CC(C(=O)N3CCN(C(C)=O)CC3)CCC2=O)cc1 (stereo not given) | 5.0 | 12.4 | -0.7 | -6.6 | 97.0 | 0.0 | .
COc1ccc(N2CCOCC2)c(NC(=O)c2cc3ccccc3o2)c1 | 10.8 | -3.3 | 0.2 | 18.2 | 108.7 | 0.1 | .
c1csc(CNc2nc(NCC3CCCCC3)c3sccc3n2)c1 | -25.4 | . | 51.0* | 8.5 | . | 1.1 | 91.1*
N#CC1=C(N)SC(N)=C(C#N)C1CCc1ccccc1 | -9.9 | -0.5 | 95.7* | -120.8 | 100.2 | 0.2 | 67.3*
Cc1nnc(N/N=C/c2cc([N+](=O)[O-])c(N3CCC(C)CC3)cc2N2CCC(C)CC2)n1N | -7.9 | -3.2 | 83.2* | 5.6 | 95.6 | 1.7 | 65.8*
Cc1c(NC(=O)Nc2ccc(Cl)c(Cl)c2)c(=O)n(-c2ccccc2)n1C | -6.7 | 63.3 | 89.5* | 12.4 | 92.7 | 0.1 | 89.6*
COc1cccc(-c2cc(C(=O)Nc3nc4ccccc4s3)c3ccccc3n2)c1 | -9.9 | -8.9 | 4.1 | 26.7 | 108.2 | -0.2 | .
CCCCc1nnc(NC(=O)CSc2nc(O)c(Cc3ccccc3)c(=O)[nH]2)s1 | 6.7 | -1.0 | -0.6 | -4.5 | 107.7 | 0.1 | .
O=S(=O)(Nc1ncccn1)c1ccc(NC(=S)Nc2ccc(Cl)cc2)cc1 | -7.9 | -8.9 | 97.9* | -2.9 | 83.0 | 0.0 | 95.6*
CCN(CC)CCNc1c(C)cc(CO)c(Cl)c1C | 2.7 | . | 1.1 | -9.6 | . | 0.3 | .
Cc1ccc(S(=O)(=O)N(C)C[C@@H]2Oc3ncc(Br)cc3C(=O)N([C@H](C)CO)C[C@@H]2C)cc1 | 7.4 | . | 0.7 | -8.4 | . | 0.2 | .
COc1ccc(S(=O)(=O)NC(=O)C2(C)CCN2C(=O)Cc2ccccc2)cc1OC (stereo not given) | 0.2 | . | -0.8 | -6.2 | . | 0.0 | .
CCCCCN(C(=O)CCC(=O)OCC(=O)N1CCCC(C)C1)c1c(N)n(CCCC)c(=O)[nH]c1=O (stereo not given) | -1.0 | -8.9 | -0.9 | -5.4 | 104.0 | 0.6 | .
CC(C)(C)OC(=O)NCCCCCNC(=O)c1[nH]cnc1C(=O)Nc1ccccc1 | 35.1 | 17.7 | 0.3 | 12.9 | 96.5 | 0.3 | .
Nc1nc2ccccc2n1CCOc1ccccc1Cl | -20.3 | 3.5 | 73.6* | -23.7 | 91.9 | 0.6 | 19.2 | MPTP swell DR=8.95*;MPTP cs DR=27.2*
Cc1ccccc1NC(=S)Nc1ccc(Br)cc1 | -0.6 | 130.8 | 79.8* | -9.0 | 88.6 | 0.2 | 82.5*
CC(C)(C)N/N=C/c1cc(Cl)cc([N+](=O)[O-])c1O | -15.2 | 2.8 | 92.6* | 3.4 | 92.0 | 0.3 | 53.9*
CC1=CC(=O)C=C(C)C1=NOS(=O)(=O)c1ccccc1 | -27.1 | . | 103.3* | 20.8 | . | -0.7 | 90.0*
CCN(CC)C(=O)c1ccc2nc(-c3ccccc3)c(-c3ccccc3)nc2c1 | -7.8 | . | 0.4 | 16.9 | 109.7 | 0.2 | .
CSc1ccc(/C=C/C(=O)Nc2ccccc2)cc1 | -29.8 | . | 1.9 | 1.1 | 112.2 | 0.0 | .
O=C(NNC(=S)Nc1ccc(F)cc1)C1CC1c1ccc(Cl)cc1 (stereo not given) | 0.7 | 0.1 | 14.7 | -2.4 | 109.4 | 0.1 | .
OC[C@@H]1CN(Cc2cccs2)C[C@H](n2cnc3c(N4CCN(c5ccccc5)CC4)ncnc32)O1 | -3.7 | . | 0.2 | 2.1 | . | -0.4 | .
O=C(Nc1ccc(Cl)cc1)c1ccc(-n2cccn2)c([N+](=O)[O-])c1 | -18.6 | 0.1 | 72.9* | 26.0 | 96.3 | 1.0 | 66.4*
Cc1cccc(C)c1NC(=O)Nc1nnc([C@@H]2C[C@H](O)[C@@H](CO)O2)s1 | -1.5 | . | -0.1 | -10.3 | . | -0.3 | .
COc1cccc(C(=O)O[C@@H]2[C@H](Cc3ccccc3)NS(=O)(=O)[C@H]3C[C@@H]4C=C[C@]23O4)c1 | -1.6 | 2.8 | -0.7 | 11.5 | 105.2 | -0.1 | .
SMILES | Cardio protect | SUMO Mot1 rescue | MPTP inh | FAS TE block | Yeast superoxide | aDG glyco act | MPTP counter | others
CCC(C)(C)c1ccc(Oc2cccc(C(=O)O)c2)cc1 | 1.5 | 3.8 | 0.5 | -6.5 | 94.5 | -0.1 | .
Cc1ccc(NC(=O)CC(O)(C(F)(F)F)C(F)(F)F)c(Br)c1 | -7.8 | 0.6 | 52.8* | 4.7 | 101.0 | 0.1 | 79.0*
COc1cc(/C=N/NC(=O)c2nnn(-c3nonc3N)c2C)ccc1OCc1ccc(Cl)cc1 | -4.8 | . | 3.5 | 0.8 | . | -0.5 | .
CC1CCCC(NC(=S)Nc2cccc(S(=O)(=O)N(C)C)c2)C1C (stereo not given) | -28.2 | 92.7 | 72.8* | 15.5 | 93.7 | -0.7 | 92.0*
COc1ccc(C(C(=O)NC2CCCC2)N(Cc2ccccc2)C(=O)CNC(=O)c2ccco2)cc1 (stereo not given) | 4.1 | -9.5 | -2.3 | -8.7 | 99.4 | 0.0 | .
COc1cc(-c2coc3c(C(=O)NC4CCCCC4)cccc23)ccc1O | -16.3 | . | 0.2 | 7.8 | . | 0.9 | .
CC1(C)CC(NC(=O)C(=O)NCCc2ccccc2)CC(C)(C)N1 | 3.3 | 3.8 | -0.1 | -5.7 | 91.0 | 0.0 | .
S=C(NCCc1ccccc1)Nc1cccc2cnccc12 | -19.7 | . | 85.8* | 0.0 | 106.2 | 9.0* | 85.1*
Cc1ccc(C(C)C)cc1NC(=O)Nc1ccc([N+](=O)[O-])cc1 | -20.2 | 38.1 | 83.7* | 40.5 | 110.8 | -0.2 | 78.6*
COc1ccc(-c2cn3c(C)c(C(=O)Nc4cccc(NC(C)=O)c4)sc3n2)cc1 | -3.2 | -0.2 | 79.7* | -4.0 | 91.9 | 0.8 | 23.5*
Cc1ccc(C(=O)OCC(=O)Nc2ccccc2)cc1NC(=O)c1ccco1 | 5.1 | -5.1 | 1.2 | -2.3 | 93.5 | -0.3 | .
Cc1ccc(SCc2nc3ccccc3n2CC(=O)Nc2ccc(Cl)cc2)cc1 | -17.4 | -8.8 | 86.8* | 18.5 | 112.5 | 0.6 | 86.8*
CC(C)c1ccc(CNc2nc(NCC3CC3)nc3ccsc23)cc1 | -15.2 | . | 80.3* | 4.9 | . | 5.2 | 99.2*
CCC(C)NS(=O)(=O)c1ccc(S(=O)(=O)N2CCCC3(CCCCC3)C2)cc1 (stereo not given) | -23.2 | -36.5 | 88.0* | 30.4 | 104.1 | 6.4 | 100.0*
C[C@@H]1C(c2cccc(Cl)c2)=NN(c2ccccc2)[C@H]1C(=O)N1CCOC1=O | -7.6 | . | -2.4 | 17.7 | 92.5 | 0.1 | .
COc1ccc(CC(=O)Nc2cccc(S(=O)(=O)N3CCCCCC3)c2)cc1OC | -26.0 | -12.2 | 87.1* | 5.7 | 93.2 | 4.9 | 80.9*
CC(=O)Nc1ccc(NC(=O)CSc2ccc(-c3cccnc3)nn2)cc1 | 2.3 | 101.9 | -0.4 | -6.3 | 109.7 | 0.0 | .

Screening results from PubChem BioAssay.
